High-throughput results deposited in PubChem by National Center for Advancing Translational Sciences (NCATS).
Pol III holo inh = qHTS Assay for Inhibitors of DNA Polymerase III Holoenzyme System. reconstituted DNA polymerase III holoenzyme replication, biochemical. Potency, µM (series often up to 57.1 µM), for inactives: top-dose activity change, negative = inhibition. 71,000 compounds, 0.25% hits. AID 603, 2007; further: potency means the concentration at half of the fitted maximal effect; on the % scale 0 is the no-effect control and ±100 the full control effect
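Reconstituted *E. coli* holoenzyme (0.35 nM Pol III, 1 nM beta, 154 nM SSB, 2 nM primase) was preincubated with compound for 15 min at RT. Synthesis on 1.4 nM ssM13Gori ran 35 min, then was stopped with PicoGreen/EDTA and read as dsDNA fluorescence.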
HEK293 cAMP ctrl = qHTS Assay for Agonists of the Thyroid Stimulating Hormone Receptor: Activators of Intracellular cAMP Concentrations in Parental HEK 293; parental HEK293 CNG cAMP sensor, membrane potential fluorescence; Potency, µM (doses to about 57.1 µM), for the others: at the highest dose activation, usual class: activators; 73,000 compounds, 2.5% hits; AID 938, 2007; further: potency means the concentration at half of the fitted maximal effect; % of control where 0% means no effect; nearly all actives have a fitted effect of over 55% in size
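Parental HEK 293 cells stably expressing a cAMP-gated CNG channel were loaded with membrane potential dye containing 100 uM RO 20-1724 for 60 min. Compound added for 30 min; depolarization read as fluorescence intensity at 590 nm.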
TSHR agonist = qHTS Assay for Agonists of the Thyroid Stimulating Hormone Receptor. Potency, µM (titrated, usually from 57.1 µM), for the others: at the highest dose activation, actives largely listed as activators. Thyrotropin receptor (Homo sapiens), P16473. HEK293-CNG-TSHR cells (CNG channel as cAMP sensor), membrane potential dye, cAMP. AID 926, 2007. 73,000 compounds, 0.48% hits; active means well fitted activation curve with a large enough effect in the main read-out, with a control signal flat, not every such curve was filed as active; inconclusive means small, poorly fitted or top-dose-only effect, or a change in a side signal; inactive means no such curve, though single readings can be large or run the other way; % of control where 0% means no effect;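 further: the control signal comes from parental cells without the receptor; potency means the concentration at half of the fitted maximal effect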
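HEK 293 cells stably expressing TSHR and a modified CNG channel, with CNG-only parental cells as counterscreen, were preloaded 60 min at room temperature with membrane potential dye containing 100 uM RO 20-1724. Compound exposure was 30 min, and depolarization was read as fluorescence at 590 nm.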
YjeE inh = qHTS Assay for Inhibitors of YjeE | 71,000 compounds, 0.05% hits | Potency, µM | tRNA threonylcarbamoyladenosine biosynthesis protein TsaE (Escherichia coli (strain … | purified YjeE enzyme, qHTS inhibition assay
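Fluorescence polarization of a BODIPY Texas Red–ADP probe (2 uM) bound to purified YjeE (10 uM) was read after 15 min room-temperature incubation with compounds. Loss of polarization marks inhibitors; ADP serves as titrated control.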
BRCT PPI green = qHTS Assay for Inhibitors of BRCT-Phosphoprotein Interaction (Green Fluorophore) | Breast cancer type 1 susceptibility protein (Homo sapiens), P38398 | BRCA1 BRCT-phosphopeptide binding, green fluorescence polarization | Potency, µM (top dose mostly 76.9 µM), for the others: at the top dose activity change, negative = inhibition, usual class: inhibitors | 75,000 compounds, 0.05% hits | AID 875, 2007;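 further: potency means the concentration at half of the fitted maximal effect; plate controls were peptide without protein for full effect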
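Compounds were incubated for 12 min at room temperature with a complex of 100 nM fluorescein-tagged pBACH1 decapeptide and 250 nM His-tagged BRCT protein. Buffer was phosphate pH 7.3 with EDTA, DTT and Tween 20. Disruption of binding lowers the polarization signal.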
BRCT inh red = qHTS Assay for Inhibitors of BRCT-Phosphoprotein Interaction (Red Fluorophore); Potency, µM (highest dose often 76.9 µM), for inactives: at the top dose activity change, negative = inhibition, hits mostly inhibitors; 75,000 compounds, 0.03% hits; Breast cancer type 1 susceptibility protein (Homo sapiens), P38398; BRCT-phosphopeptide binding, red fluorescence polarization; further: on the % scale 0 is the no-effect control and ±100 the full control effect
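Fluorescence polarization: 100 nM His-tagged BRCA1 BRCT with 100 nM TAMRA-labelled phospho-BACH1 decapeptide, phosphate buffer pH 7.3 with 150 mM NaCl, DTT, 0.01% Tween 20; 12 min RT. Binding inhibition seen as FP decrease.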
Active calls of the source: *; i = inactive; ? = inconclusive; · = not tested or not shown; [ ] = another dose, or the depositor's remark. A selection: hits, their analogues and other compounds. The true share with any hit is near 3.2%. Unless noted, the call rests on the fitted dose curve; in most records, active means well fitted curve in the direction sought with a large enough effect; inconclusive means small, poorly fitted or top-dose-only effect, or another doubt; inactive means no such curve, though single readings can be large; an effect the other way counts as inactive or inconclusive.

SMILES | Pol III holo inh | HEK293 cAMP ctrl | TSHR agonist | YjeE inh | BRCT PPI green | BRCT inh red
CCc1c(O)nc(SCc2ccccc2)n(C(C)CC)c1=O (configuration not stated) | 1.0% | 25.1µM* | ? | i | 2.2% | -0.2%
CCOC(=O)c1oc2ccccc2c1CSc1nnnn1-c1ccc(C)cc1 | 3.6% | 7.94µM* | ? | i | 0.3% | 0.1%
O=C(O)C1=CC(=C(c2ccc(O)c(C(=O)O)c2)c2ccc(O)c(C(=O)O)c2)C=CC1=O | 0.0794µM* | 6.5% | · | i | 15.8µM* | 6.0%
CN1CCN(c2ccnc(-c3ccccc3C(F)(F)F)n2)CC1 | -5.6% | 31.6µM* | ? | i | -0.4% | -0.8%
CC1(C(=O)NCC2CC2)C=CC2(CCCCC2)N1C(=O)c1ccccc1 (configuration not stated) | 3.1% | 10µM* | ? | i | -2.0% | -0.4%
CCc1cc(C(=O)OC)c(N2C(=O)C3C4C=CC(C4)C3C2=O)s1 (configuration not stated) | -3.2% | 4.1% | 7.94µM* | i | -0.4% | -0.7%
COc1ccccc1-c1oc2ccccc2c(=O)c1OC | -6.6% | 31.6µM* | ? | i | -1.1% | -0.7%
CCCOc1cccc(C(=O)Nc2cc(NC(=O)c3ccco3)ccc2OC)c1 | -3.8% | ? | ? | i | -1.5% | -0.7%
CCC[C@@H]1C[C@@]1(CCC)C(NC(=O)OCc1ccccc1)c1ccc(-c2ccccc2)cc1 (some centres not stated) | -10.1% | 8.4% | -10.6% | i | -1.2% | 0.0%
COc1cc(C2Nc3cccc4cccc(c34)N2)cc(OC)c1O | -0.1% | -1.5% | -10.4% | i | -4.3% | -2.1%
O=C(CSc1nnc(-c2ccco2)n1Cc1ccccc1)c1ccc(F)cc1 | 0.2% | 25.1µM* | ? | i | -1.7% | 0.8%
COc1cccc(-c2cnc(NCc3cc(Cl)ccc3O)n2C)c1 | -0.9% | -47.4% | ? | i | -1.4% | -2.3%
C/C=C/CSc1nc2c(c(=O)[nH]c(=O)n2C)n1Cc1ccc(C)cc1 | -9.1% | 0.0% | 17.5% | i | -2.1% | 0.4%
Clc1ccc(CSc2nnc(-c3ccncc3)o2)c(Cl)c1 | -4.3% | 20µM* | ? | i | 1.4% | -1.3%
N#Cc1ccccc1NC(=O)c1ccc(-c2ccccc2Cl)o1 | -0.9% | 25.1µM* | ? | i | -1.9% | -3.9%
N#CCSc1nnc(Cc2cccc3ccccc23)n1C1CCCCC1 | -2.5% | 15.8µM* | ? | i | 1.6% | 1.6%
CN(C)c1ncc2nc(-c3ccccc3)c(=O)n(Cc3ccc(F)cc3)c2n1 | -10.6% | 5.01µM* | ? | i | -2.8% | -0.7%
CN(C)[C@H]1C(=O)C(C(=O)NCN2CCCC2)=C(O)[C@]2(O)C(=O)C3=C(O)c4c(O)cccc4[C@](C)(O)[C@H]3C[C@H]12 | 3.16µM* | 12.9%[11.4 µM] | -5.2%[11.4 µM] | i | -14.9%[15.4 µM] | -20.6%[15.4 µM]
CC(C)CC(c1nnnn1CC1CCCO1)N1CCN(C2CCCC2)CC1 (configuration not stated) | -5.7% | 28.1% | 6.2% | i | -0.9% | 0.5%
Cc1ccc(CN(C)C(=O)c2ccccc2Oc2ccccc2)o1 | -0.2% | 31.6µM* | ? | i | -0.6% | -1.1%
COc1ccc(-n2nnc3c(=O)n(Cc4ccccc4C)cnc32)cc1 | -6.9% | 27.1% | · | i | -1.0% | 0.3%
CCC[C@@H]1C[C@@]1(CCC)[C@@H](NP(=O)(c1ccccc1)c1ccccc1)c1ccc(C(=O)OC)cc1 | -4.1% | 12.6µM* | ? | i | -2.5% | -4.3%
CCOc1ccc2nc(-c3ccccc3)[nH]c2c1 | -2.0% | 15.8µM* | ? | i | -4.8% | -0.8%
